Mm-Cpn inhibitor = blocks the Methanococcus maripaludis chaperonin Mm-Cpn; purified Mm-Cpn ATPase, ADP Transcreener TR-FRET; Potency, µM (doses to about 76.9 µM), for inactives: top-dose activity, negative = inhibition, most hits filed as inhibitors; 0.031% of 330,000 active; also: % is scaled to controls: 0 for no effect and ±100 for the full control effect; nearly all actives have a fitted effect of over 80% in size
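Compound-treated chaperonin, 25 nM final, turns over 10 uM ATP at 37°C for 30 min following a 10 min preincubation; ADP generated competes with ADP-d2 for Eu-cryptate antibody, lowering FRET.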
FUS suppressor = rescues growth of FUS-expressing yeast; S. cerevisiae FUS-expressing, growth rescue, OD600, 24 h; Potency, µM (titrated, usually from 76.6 µM), usual class: activators; 0.24% of 390,000 active;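 also: plate controls were DMSO vehicle for no effect and reference control for full effect; nearly all actives have a fitted effect of over 55% in size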
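Steps: raffinose overnight preculture; dilution to OD 0.005 in 2% galactose minimal medium; compound addition (concentration series); 24hr at 30C, 99% humidity; absorbance read at 600 nm.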
ClpP mod = qHTS Assay for Activators of ClpP | 1.9% of 340,000 active | purified B. subtilis ClpP, FRET peptide cleavage, 20 min | ATP-dependent Clp protease proteolytic subunit (Bacillus subtilis (strain 168)), P80244 | Potency, µM (series often up to 57.5 µM), inactives show top-dose activity change, negative = active; active = well fitted falling curve with a large enough effect; inconclusive = small, poorly fitted or top-dose-only effect; inactive = no such curve, though single readings can be large or run the other way; also: the source files actives as falling curves though it sought activators and does not explain the sign; nearly all actives have a fitted effect of over 65% in size
Target sequence (P80244 whole entry, looked up): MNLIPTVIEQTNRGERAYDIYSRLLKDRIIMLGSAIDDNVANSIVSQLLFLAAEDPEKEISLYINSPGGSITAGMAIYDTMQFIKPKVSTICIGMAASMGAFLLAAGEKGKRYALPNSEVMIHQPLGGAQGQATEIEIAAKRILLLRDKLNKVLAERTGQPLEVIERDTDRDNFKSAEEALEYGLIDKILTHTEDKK
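Buffer: 100 mM Tris/HCl pH8, 100 mM KCl, 0.05% low protease BSA, 2.5% glycerol, 0.01% Tween-20. ClpP 10 microg/mL final; 20 min RT; delta FRET normalized to ADEP and DMSO controls.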
aSyn yeast inh = inhibitors of alpha-synuclein toxicity in yeast. Yeast expressing alpha-synuclein, growth rescue, BacTiter-Glo, 24 h. Potency, µM (highest dose often 46.1 µM), for the others: at the top dose growth rescue (activation), hits mostly activators. 0.14% of 370,000 active; also: % of control where 0% means no effect; nearly all actives have a fitted effect of over 65% in size
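Galactose-induced alpha-syn yeast (OD600=0.02, raffinose-pregrown) + pinned cpd, 24 hr, 30 deg C; growth by BacTiter-Glo luminescence. Growth restoration scores as activation.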
Abeta rescue = restores growth of yeast expressing A-beta42 peptide; yeast expressing A-beta42, growth rescue, OD600, 48 h; response scale: 0% DMSO, 100% iron-clioquinol control; Potency, µM (titrated, usually from 46.1 µM), most hits filed as activators; 0.063% of 410,000 active; also: nearly all actives have a fitted effect of over 55% in size
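Yeast A-beta toxicity model in growth medium with pinned compounds, 48 h at 30 C; growth read as absorbance at 600 nm. Normalized to FeCl3/clioquinol equimolar mix (positive) and DMSO (negative).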
TDP43 rescue = TDP-43 toxicity inhibition in yeast; TDP-43 expressing yeast growth rescue, BacTiter-Glo, 24 h; Potency, µM (highest dose often 46.1 µM), inactives show at the top dose growth rescue (activation), actives largely listed as activators; 1.8% of 410,000 active; also: % of control where 0% means no effect; nearly all actives have a fitted effect of over 50% in size
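Galactose-induced TDP-43 yeast, OD600=0.02, compound pinned; 24 hr, 30 deg C; BacTiter-Glo luminescence for growth. Inhibitors of TDP-43 toxicity read as activators.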
Numbers without * were called inactive. In the library only some 3.6% were active in any assay of this set; here they are far more common. Unless noted, calls follow the shape of the dose curve; as a rule, active = well fitted curve in the direction sought with a large enough effect; inconclusive = small, poorly fitted or top-dose-only effect, or another doubt; inactive = no such curve, though single readings can be large; an effect the other way counts as inactive or inconclusive. Potency is read from the fitted curve at half-maximal effect.

What do the screens show for `C#CCNC(=O)C[C@H]1C[C@@]2(C(=O)OC)C(=C[C@H](C(C)(C)C)O[C@@H]2C)N(Cc2ccc(Cl)cc2Cl)C1=O`?
FUS suppressor: 18µM*

Results for O=C(/C=C/c1cccc([N+](=O)[O-])c1)c1ccc([N+](=O)[O-])o1 ?
FUS suppressor: inactive; ClpP mod: 0%; aSyn yeast inh: -77%; Abeta rescue: inactive; TDP43 rescue: -91%

How did COc1cccc(Cn2c(CNC(=O)Cc3cccc(C)c3)nc3cccnc32)c1 do in these assays?
FUS suppressor: inactive; ClpP mod: -1%; Abeta rescue: inactive; TDP43 rescue: 23%

What do the screens show for `COc1cc(C(O)c2nc(-c3ccccc3OC)cs2)ccc1F` (centres undefined)?
FUS suppressor: inactive; ClpP mod: 0%; aSyn yeast inh: inconclusive; Abeta rescue: inactive; TDP43 rescue: 18µM*

What do the screens show for `CCN(CC)S(=O)(=O)c1ccc(N2CCOCC2)c(NC(=O)c2ccc(F)cc2)c1`?
Mm-Cpn inhibitor: -3%; FUS suppressor: inactive; aSyn yeast inh: 2%; Abeta rescue: inactive; TDP43 rescue: inconclusive

How did Fc1ccc(-c2nc3ccc(Br)cn3c2Cc2cccc(F)c2)cc1 do in these assays?
FUS suppressor: inactive; ClpP mod: -2%; aSyn yeast inh: -8%; Abeta rescue: inactive; TDP43 rescue: 16%

What do the screens show for `Cc1c(CC(=O)N2CCCCC2)c(=O)oc2cc(O)ccc12`?
FUS suppressor: inactive; ClpP mod: 4%; Abeta rescue: inactive; TDP43 rescue: 18%

What do the screens show for `O=C(C[n+]1ccc(-c2nnc3n2CCC3)cc1)c1ccc(Cl)cc1`?
Mm-Cpn inhibitor: -2%; ClpP mod: 32µM*; aSyn yeast inh: 0%; Abeta rescue: inactive; TDP43 rescue: 20%

What do the screens show for `CCCCn1c(=NC(=O)c2ccc3c(c2)OCO3)c(C#N)cc2c(=O)n3cccc(C)c3nc21`?
Mm-Cpn inhibitor: 0%; FUS suppressor: inactive; ClpP mod: 32µM*; aSyn yeast inh: -8%; Abeta rescue: inactive; TDP43 rescue: 3%

How did O=c1n(Cc2ccccc2Cl)c2ccccc2c2nc(-c3ccccc3)nn12 do in these assays?
FUS suppressor: inactive; ClpP mod: 0%; Abeta rescue: inactive; TDP43 rescue: 0%

Results for CCCCCn1c(=O)[nH]c2cc(C(=O)NCCN(CC)CC)ccc2c1=O ?
Mm-Cpn inhibitor: -1%; FUS suppressor: inactive; ClpP mod: 25µM*; aSyn yeast inh: 3%; Abeta rescue: inactive; TDP43 rescue: -4%

How did Clc1ccccc1C1Nc2cccc3cccc(c23)N1 do in these assays?
Mm-Cpn inhibitor: -1%; FUS suppressor: inactive; ClpP mod: -1%; aSyn yeast inh: 8%; Abeta rescue: inactive; TDP43 rescue: 17%

Results for O=C(c1ccccc1)c1nc[nH]c1C(=O)Nc1ccccn1 ?
Mm-Cpn inhibitor: -1%; FUS suppressor: inactive; ClpP mod: 28µM*; aSyn yeast inh: 2%; Abeta rescue: inactive; TDP43 rescue: -7%

How did COc1ccc(-c2c(C)nn3c(N4CCN(Cc5ccccc5)CC4)cc(C)nc23)cc1OC do in these assays?
Mm-Cpn inhibitor: -1%; FUS suppressor: inactive; ClpP mod: 1%; aSyn yeast inh: -1%; Abeta rescue: inactive; TDP43 rescue: 30%

What do the screens show for `CCOC(=O)CCCNC(=O)c1cncc(O)c1`?
Mm-Cpn inhibitor: -2%; FUS suppressor: inactive; ClpP mod: 32µM*; aSyn yeast inh: -8%; Abeta rescue: inactive; TDP43 rescue: 3%

How did Cc1cc(C)nc(Sc2ccc(/C=C(\C#N)C(N)=O)o2)n1 do in these assays?
Mm-Cpn inhibitor: -2%; FUS suppressor: inactive; ClpP mod: 28µM*; aSyn yeast inh: 5%; Abeta rescue: inactive; TDP43 rescue: -3%

Results for Cc1cccc(NC(=O)CSc2nc3c([nH]c4ccccc43)c(=O)n2C)c1C ?
FUS suppressor: inactive; ClpP mod: -5%; Abeta rescue: inactive; TDP43 rescue: 13%

High-throughput results deposited in PubChem by National Center for Advancing Translational Sciences (NCATS).
